Screens as filed in PubChem BioAssay.
PDI inh = blocks human protein disulfide isomerase activity; P07237; PDI insulin aggregation turbidity, A650, 90 min; inhibition, % at 10 µM; hit rate 0.052% among 350,000;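 active = mean inhibition across replicates of 30% or more, whatever share of single replicates reach that level; inconclusive = mean inhibition below 30% while every single replicate reaches 30%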
Target sequence (P07237 whole entry, looked up): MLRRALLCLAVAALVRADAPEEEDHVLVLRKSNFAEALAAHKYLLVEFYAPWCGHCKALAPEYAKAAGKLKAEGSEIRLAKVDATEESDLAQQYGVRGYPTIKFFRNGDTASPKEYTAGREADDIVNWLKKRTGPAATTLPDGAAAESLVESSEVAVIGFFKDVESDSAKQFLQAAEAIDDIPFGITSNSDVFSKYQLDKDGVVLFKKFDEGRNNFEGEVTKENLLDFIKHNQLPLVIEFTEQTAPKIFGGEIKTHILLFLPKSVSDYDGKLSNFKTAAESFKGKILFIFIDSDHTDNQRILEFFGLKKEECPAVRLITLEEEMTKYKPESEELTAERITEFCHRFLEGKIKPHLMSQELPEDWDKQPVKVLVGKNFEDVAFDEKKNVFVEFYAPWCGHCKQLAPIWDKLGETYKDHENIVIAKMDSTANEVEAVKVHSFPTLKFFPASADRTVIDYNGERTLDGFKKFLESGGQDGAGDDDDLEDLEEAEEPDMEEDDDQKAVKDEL
AI-2 QS mod = modulates the Vibrio harveyi AI-2 quorum sensing system; activity change, % at 7.5 µM; hit rate 0.4% among 300,000; Vibrio harveyi JMH597 AI-2 luminescence/OD600 ratio, 9 h; stronger effect = lower value; strain lacks LuxN and CqsS sensors; 0 = neutral-control median; in the data active = activity change below about -75%, passing the limit was not always enough; inconclusive = no clear call, values can overlap the other calls;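 note: luminescence divided by OD600 gain over 9 h not by final OD600 alone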
ERp5 inh = inhibitors of human ERp5. hit rate 0.05% among 350,000. Q15084. ERp5 insulin aggregation, absorbance 650 nm, 90 min. AID 651711. inhibition, % at 9.99 µM;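 active = mean replicate inhibition above about 25%, with every replicate also reaching it, limit read from the data, passing the limit was not always enough; inconclusive = only one of those two criteria met; inactive = neither criterion met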
Vif imaging = HIV Vif inhibition. HEK293T cells, Vif self-association by quenched fluorescence, imaging, 24 h. inhibition, % at 7.49 µM. hit rate 0.35% among 340,000. AID 602346; in the data active = inhibition above about 50%, passing the limit was not always enough; inconclusive = no clear call, values can overlap the other calls; inactive = below about 31%
PvdQ inh = blocks Pseudomonas aeruginosa PvdQ acylase activity; purified PvdQ acylase, fluorescence plate reader; inhibition, % at 10 µM; hit rate 0.063% among 340,000; AID 488965; in the data active = inhibition above about 30%, passing the limit was not always enough; inconclusive = no clear call, values can overlap the other calls;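 note: 0% = vehicle neutral wells and 100% = reference inhibitor wells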
JMH597 growth rt = retest: inhibitors of Vibrio harveyi JMH597 growth; shares compounds with AI-2 QS mod; OD600 absorbance, 9 h; lacks LuxN and CqsS sensors; growth inhibition, % at 7.5 µM; hit rate 1% among 750;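 active = every replicate shows growth inhibition above 50%; inconclusive = at least half, but not all, replicates pass that cutoff; inactive = fewer than half of replicates pass it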
BB721 const-QS lum = retest counter-screen: lowers luminescence of constitutive-QS Vibrio harveyi BB721. 9 h. shares compounds with AI-2 QS mod. AID 2727. inhibition, % at 7.5 µM. hit rate 95% among 750;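 active = inhibition above about 80% in every replicate, not just on average, limit read from the data; inconclusive = at least half of replicates past the limit, but not all; inactive = fewer than half of replicates past the limit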
BB721 growth = retest Vibrio harveyi BB721 growth inhibition | OD600 absorbance, 9 h | growth inhibition, % at 7.5 µM | hit rate 3% among 750 | AID 2728 | shares compounds with AI-2 QS mod;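 active = every replicate shows growth inhibition above 50%; inconclusive = at least half but not all replicates above 50% inhibition; inactive = under half of replicates above 50% inhibition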
JMH597 AI-2 mod = Vibrio harveyi AI-2 signaling luminescence modulation – JMH597 strain, confirmation; shares compounds with AI-2 QS mod; Vibrio harveyi JMH597 AI-2 quorum sensing luminescence, 9 h; luxN and CqsS knockout, AI-2 only; inhibition, % at 7.5 µM; hit rate 97% among 750;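 active = every replicate shows more than 75% inhibition of signal versus neutral control wells; inconclusive = half to three quarters of replicates exceed 75% inhibition; inactive = fewer than half of replicates exceed 75% inhibition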
Numbers without * were called inactive; ? = inconclusive; / = no result shown. In the library only some 0.64% were active in any assay of this set; here they are far more common.

SMILES	PDI inh	AI-2 QS mod	ERp5 inh	Vif imaging	PvdQ inh	JMH597 growth rt	BB721 const-QS lum	BB721 growth	JMH597 AI-2 mod
O=C(O)c1ccc(N/N=C/c2cc3c(cc2[N+](=O)[O-])OCO3)cc1	-8.6	?	3.0	8.5	-4.9	26.4	93.5*	14.7	94.0*
C[C@H](NC(=O)C[C@H]1C[C@H]2c3cc(NS(C)(=O)=O)ccc3O[C@H]2[C@H](CO)O1)c1ccccc1	/	/	-0.8	/	/	/	/	/	/
Cc1noc(C)c1S(=O)(=O)N(C)C[C@H]1OCCCC[C@H](C)Oc2ccc(NC(=O)Cc3ccccc3)cc2C(=O)N([C@H](C)CO)C[C@@H]1C	/	/	-1.1	/	/	/	/	/	/
O=C(Cc1ccccc1F)Nc1ccc(SC(F)F)cc1	3.2	-83.4*	2.0	-6.6	-14.7	22.8	93.8*	25.8	93.9*
CC(C)CC1(C)NC(=O)N(CC(=O)Nc2ccc3c(c2)CCC3)C1=O (stereo not given)	9.0	-85.1*	0.0	4.3	8.5	2.1	90.2*	-10.8	93.7*
COC(=O)c1ccc(-c2noc(CN3C[C@H]4CC[C@H]3C4)n2)cc1	0.6	-83.8*	1.8	-3.6	-14.2	-9.5	93.7*	1.1	95.9*
O=C(N/N=C/c1c(F)cccc1Cl)C1CC1	1.9	21.1	4.6	/	-9.4	/	/	/	/
C[C@H]1CN([C@@H](C)CO)C(=O)c2cccc(NC(=O)Nc3ccc(C(F)(F)F)cc3)c2O[C@H]1CN(C)Cc1ccc2c(c1)OCO2	/	/	-11.5	/	/	/	/	/	/
CC(C)c1ccc(OCC(=O)N2CCc3ccccc3C2)cc1	-0.3	?	0.9	-3.3	-4.3	12.1	84.9*	12.0	90.0*
O=C(CCl)NN1C(=O)NC(c2ccccc2)(c2ccccc2)C1=O	0.7	-95.0*	4.2	?	-5.7	24.8	97.9*	-226.1	98.1*
COc1cccc(Oc2cn[nH]c2-c2ccc(O)cc2O)c1	9.5	-83.9*	/	2.0	-16.7	?	97.6*	?	98.9*
O=C(COc1ncnc2ccccc12)Nc1ccc(Cl)c([N+](=O)[O-])c1	-9.3	-96.8*	-0.2	-0.3	-3.7	-20.7	99.7*	-10.2	99.8*
COc1cccc(NC(=O)Cn2nnc(-c3ccccc3N)n2)c1	3.6	-81.3*	/	6.1	-12.1	18.4	97.0*	34.4	96.8*
Cc1cccc(Oc2cnn(C(C)(C)C)c(=O)c2Cl)c1	-3.2	-92.2*	/	-16.9	-13.5	20.7	95.7*	-19.3	97.8*
C/C(CCC(C)C)=N\NS(=O)(=O)c1ccc(C)c([N+](=O)[O-])c1	-4.8	43.8	5.0	12.3	-5.5	/	/	/	/
Cc1ccccc1-c1nnc(SCc2ccccc2)o1	7.0	-95.9*	/	-15.0	-8.5	11.4	98.8*	8.0	98.9*
Cc1cccc(C)c1-n1nnnc1SCSc1nnnn1-c1c(C)cccc1C	3.3	17.3	/	-3.8	-4.5	/	/	/	/
COC(=O)/C=C/C(=O)Nc1cccc(C(F)(F)F)c1	4.9	-89.1*	-2.0	-15.1	-4.8	8.8	87.5*	34.1	87.1*
Cc1ccccc1C(=O)O/N=C(\N)Cc1cccs1	10.0	-87.2*	1.8	-2.8	-3.1	-7.0	95.1*	-8.3	95.7*
C[C@H]1CN([C@@H](C)CO)C(=O)c2cc(NC(=O)Nc3ccc(C(F)(F)F)cc3)ccc2O[C@@H]1CN(C)S(=O)(=O)c1cn(C)cn1	/	/	-5.0	/	/	/	/	/	/
CC(Cc1cccnc1)NC(=O)c1cc(COc2c(F)cccc2F)on1 (stereo not given)	4.8	?	7.9	-4.0	-5.8	-17.2	87.7*	-5.6	91.6*
